This assay concerns HCI01 (cells of a triple-negative basal-like breast cancer xenograft). Description: cell viability of combination (% of vehicle); higher = less cytotoxic. The note with it: 1 µM; 72 h; partner dose: 10 nM. How it is done:
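PDX cells were treated for 72 h with each drug at 1 µM plus afatinib (10 nM; 1 µM for WHIM30). Luciferase viability is expressed as percent of vehicle.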
With `Cc1cc(C(C#N)c2ccc(Cl)cc2)c(Cl)cc1NC(=O)c1cc(I)cc(I)c1O` (stereo not given) [Closantel] + CN(C)C/C=C/C(=O)Nc1cc2c(Nc3ccc(F)c(Cl)c3)ncnc2cc1O[C@H]1CCOC1 [Afatinib], the “cell viability of combination” value was determined as 50.6.

With `CCCCCCCCCCCC[N+](C)(C)CCOc1ccccc1.[Br-]` [Domiphen Bromide] + CN(C)C/C=C/C(=O)Nc1cc2c(Nc3ccc(F)c(Cl)c3)ncnc2cc1O[C@H]1CCOC1 [Afatinib], the “cell viability of combination” value came to 51.

Turning to `CCCCCCCCCCCCCCCC[N+](C)(C)C.[Br-]` [Cetrimonium Bromide (CTAB)] + CN(C)C/C=C/C(=O)Nc1cc2c(Nc3ccc(F)c(Cl)c3)ncnc2cc1O[C@H]1CCOC1 [Afatinib], the “cell viability of combination” value turned out to be 50.1. Take `Cc1cc(C(C#N)c2ccc(Cl)cc2)c(Cl)cc1NC(=O)c1cc(I)cc(I)c1[O-].[Na+]` (stereo not given) [Closantel Sodium] + CN(C)C/C=C/C(=O)Nc1cc2c(Nc3ccc(F)c(Cl)c3)ncnc2cc1O[C@H]1CCOC1 [Afatinib]: the “cell viability of combination” value came out at 53.2. For `CCCCCCCCCCCCCCCC[n+]1ccccc1.[Cl-]` [Cetylpyridinium Chloride] + CN(C)C/C=C/C(=O)Nc1cc2c(Nc3ccc(F)c(Cl)c3)ncnc2cc1O[C@H]1CCOC1 [Afatinib], the “cell viability of combination” value came to 52.
